Results from PubChem BioAssay (NCI).
Compounds without any hit were thinned out: in the full panel of roughly 79,000, 15% have a hit. The source made the active and inactive calls. No stated cut-off is given here; in the data, active means growth inhibition above about 70%; inactive means the rest.

Experiments:
[1] = NCI Yeast Anticancer Drug Screen. Data for the rad52 strain (AID 147);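 further: 0% = growth of vehicle-treated control cultures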; conditions: S. cerevisiae rad52 mutant growth inhibition, stronger effect = higher value
In short: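 Read-out: growth inhibition versus vehicle-treated controls. Cells were a DNA repair-deficient yeast strain treated with compounds.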

[2] = NCI Yeast Anticancer Drug Screen. Data for the wt1 strain (AID 149);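 further: 0% = growth of vehicle-treated wt1 cultures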; conditions: S. cerevisiae wt1 strain (SPY 50644) growth inhibition, stronger effect = higher value
In short: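 Yeast wt1 strain exposed to compounds; growth inhibition measured relative to vehicle-treated controls.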

[3] = NCI Yeast Anticancer Drug Screen. Data for the rad50EPP+ strain (AID 151);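 further: 0% = growth of vehicle-treated control cultures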; conditions: S. cerevisiae rad50 mutant strain, stronger effect = higher value
In short: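 Growth inhibition read against vehicle controls in rad50EPP+ yeast, a strain altered in DNA damage repair, after compound exposure.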

[4] = NCI Yeast Anticancer Drug Screen. Data for the mgt1 strain (AID 153); conditions: S. cerevisiae mgt1 mutant growth inhibition, stronger effect = higher value
In short: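 mgt1 yeast grown with test compound; read-out is growth inhibition versus vehicle-treated cultures.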

[5] = NCI Yeast Anticancer Drug Screen. Data for the rad50 strain (AID 155);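 further: 0% = growth of vehicle-only cultures of the same strain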; conditions: S. cerevisiae rad50 strain growth inhibition, stronger effect = higher value
In short: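 Yeast carrying a defined DNA repair defect were exposed to test compounds, and growth was compared with vehicle-treated controls to give percent inhibition.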

[6] = NCI Yeast Anticancer Drug Screen. Data for the mec2-1 strain (AID 157); conditions: S. cerevisiae mec2-1 strain, stronger effect = higher value
In short: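 Yeast mec2-1 mutant treated with compound. Readout: growth inhibition vs vehicle controls.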

[7] = NCI Yeast Anticancer Drug Screen. Data for the rad14 strain (AID 159);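 further: 0% = growth of vehicle-treated control cultures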; conditions: S. cerevisiae rad14 strain growth inhibition, stronger effect = higher value
In short: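 Yeast cells carrying a defined DNA-repair defect were exposed to compounds, and growth inhibition was calculated relative to vehicle-treated control cultures.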

[8] = NCI Yeast Anticancer Drug Screen. Data for the sgs1 mgt1 strain (AID 161);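 further: 0% = growth of cultures given vehicle only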; conditions: S. cerevisiae sgs1 mgt1 strain, stronger effect = higher value
In short: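 Genetically altered yeast, compound exposure, growth inhibition relative to vehicle.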

[9] = NCI Yeast Anticancer Drug Screen. Data for the CLN2oe strain (AID 163);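 further: 0% = growth of vehicle-only control cultures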; conditions: S. cerevisiae CLN2oe strain, stronger effect = higher value
In short: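 Read-out: yeast growth inhibition, expressed relative to vehicle-only controls. The strain bears an engineered cell-cycle alteration.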

[10] = NCI Yeast Anticancer Drug Screen. Data for the cln2 rad14 strain (AID 165);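 further: 0% = growth equal to vehicle treated cultures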; conditions: S. cerevisiae cln2 rad14 strain, stronger effect = higher value
In short: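 cln2 rad14 yeast strain; compound exposure; growth inhibition read vs vehicle controls.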

[11] = NCI Yeast Anticancer Drug Screen. Data for the bub3 strain (AID 167); conditions: S. cerevisiae bub3 mutant strain, stronger effect = higher value
In short: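 Compounds were applied to a genetically altered yeast strain carrying a cell-cycle control defect. Growth inhibition was scored against vehicle-treated controls.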

[12] = NCI Yeast Anticancer Drug Screen. Data for the wt2 strain (AID 169);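 further: 0% = growth of vehicle-treated yeast cultures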; conditions: S. cerevisiae wt2 strain growth inhibition, stronger effect = higher value
In short: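 Read-out: growth inhibition versus vehicle-treated control cultures after compound exposure of the yeast strain.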

[13] = NCI Yeast Anticancer Drug Screen. Data for the mlh1 strain (AID 171);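 further: 0% = growth of vehicle-treated control cultures of the same strain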; conditions: S. cerevisiae mlh1 strain growth inhibition, stronger effect = higher value
In short: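 Read-out: growth inhibition versus vehicle controls. Strain: engineered yeast with a defined DNA repair or cell cycle defect, compound-treated.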

[14] = NCI Yeast Anticancer Drug Screen. Data for the sgs1 strain (AID 173);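 further: 0% = growth of vehicle-only control cultures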; conditions: S. cerevisiae sgs1 mutant, stronger effect = higher value
In short: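 Read-out: yeast growth inhibition relative to vehicle controls, following compound exposure of a strain with a defined DNA repair/cell cycle alteration.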

[15] = NCI Yeast Anticancer Drug Screen. Data for the mlh1 rad18 strain (AID 175); conditions: S. cerevisiae mlh1 rad18 strain growth inhibition, stronger effect = higher value
In short: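 Yeast w/ defined DNA-repair lesions; compound exposure; growth vs vehicle controls → % inhibition.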

[16] = NCI Yeast Anticancer Drug Screen. Data for the rad18 strain (AID 177); conditions: S. cerevisiae rad18 mutant growth inhibition, stronger effect = higher value
In short: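 Readout: growth inhibition vs vehicle controls. Cells: genetically altered yeast strain, DNA repair defect.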

[17] = at 5.0 µM (retest, dose inferred, filed as 0.5)
[18] = at 50.0 µM (retest, dose inferred, filed as 5.0)

Measured: growth inhibition

O=P(C(=S)Nc1c(Cl)cccc1Cl)(c1ccccc1)c1ccccc1
inactive: [1]; at 1.2 µM 21% | [1]; at 3.7 µM 24% | [1]; at 11.0 µM 22% | [1]; at 33.0 µM 24% | [2]; at 1.2 µM 31% | [2]; at 3.7 µM 25% | [2]; at 11.0 µM 18% | [2]; at 33.0 µM 24% | [3]; at 1.2 µM 6% | [3]; at 3.7 µM 8% | [3]; at 11.0 µM 24% | [3]; at 33.0 µM 19% | [3]; at 100.0 µM 31% | [4]; at 1.2 µM 11% | [4]; at 3.7 µM -16% | [4]; at 11.0 µM -11% | [4]; at 33.0 µM -1% | [5]; at 1.2 µM 20% | [5]; at 3.7 µM 8% | [5]; at 11.0 µM 14% | [5]; at 33.0 µM 1% | [6]; at 1.2 µM 5% | [6]; at 3.7 µM 9% | [6]; at 11.0 µM 14% | [6]; at 33.0 µM 7% | [7]; at 1.2 µM -13% | [7]; at 3.7 µM -14% | [7]; at 11.0 µM -16% | [7]; at 33.0 µM -18% | [8]; [17] -6% | [9]; at 1.2 µM 8% | [9]; at 3.7 µM 21% | [9]; at 11.0 µM 15% | [9]; at 33.0 µM 16% | [10]; [17] 41% | [11]; at 1.2 µM 0% | [11]; at 3.7 µM 4% | [11]; [17] 21% | [11]; at 11.0 µM 14% | [11]; at 33.0 µM 11% | [12]; at 1.2 µM 21% | [12]; at 3.7 µM 8% | [12]; at 11.0 µM 15% | [12]; at 33.0 µM 35% | [13]; at 1.2 µM 10% | [13]; at 3.7 µM 10% | [13]; at 11.0 µM 0% | [13]; at 33.0 µM 6% | [14]; at 1.2 µM 25% | [14]; at 3.7 µM 13% | [14]; at 11.0 µM 3% | [14]; at 33.0 µM 18% | [15]; [17] 60%
active: [1]; at 100.0 µM 97% | [2]; at 100.0 µM 96% | [4]; at 100.0 µM 95% | [5]; [17] 73% | [5]; [18] 99% | [5]; at 50.0 µM 87.7% | [5]; at 100.0 µM 95% | [6]; [17] 71% | [6]; [18] 99% | [6]; at 50.0 µM 91% | [6]; at 100.0 µM 94% | [7]; at 100.0 µM 94% | [8]; [18] 95% | [8]; at 50.0 µM 88.3% | [9]; at 100.0 µM 95% | [10]; [18] 96% | [10]; at 50.0 µM 89.9% | [11]; [18] 75% | [11]; at 50.0 µM 89% | [11]; at 100.0 µM 97% | [12]; at 100.0 µM 96% | [13]; at 100.0 µM 95% | [14]; at 100.0 µM 95% | [15]; [18] 98% | [15]; at 50.0 µM 87.2%

CC(C)[Si]1(C(C)C)OCC2OC(n3cnc4c(N)ncnc43)C(N)C2O[Si](C(C)C)(C(C)C)O1 (stereo unspecified)
active: [1]; at 33.0 µM 98% | [1]; at 100.0 µM 98% | [2]; at 33.0 µM 98% | [2]; at 100.0 µM 98% | [3]; at 100.0 µM 89% | [4]; at 33.0 µM 98% | [4]; at 100.0 µM 98% | [5]; at 33.0 µM 98% | [5]; [18] 98% | [5]; at 50.0 µM 89.8% | [5]; at 100.0 µM 98% | [6]; at 33.0 µM 98% | [6]; [18] 99% | [6]; at 50.0 µM 90.4% | [6]; at 100.0 µM 98% | [7]; at 33.0 µM 98% | [7]; at 100.0 µM 98% | [8]; [18] 99% | [8]; at 50.0 µM 88.8% | [9]; at 33.0 µM 97% | [9]; at 100.0 µM 98% | [10]; [18] 99% | [10]; at 50.0 µM 89.3% | [11]; at 33.0 µM 97% | [11]; [18] 99% | [11]; at 50.0 µM 86.5% | [11]; at 100.0 µM 98% | [12]; at 11.0 µM 93% | [12]; at 33.0 µM 98% | [12]; at 100.0 µM 97% | [13]; at 33.0 µM 97% | [13]; at 100.0 µM 98% | [14]; at 33.0 µM 97% | [14]; at 100.0 µM 98% | [15]; [18] 99% | [15]; at 50.0 µM 87.4% | [16]; at 33.0 µM 97% | [16]; at 100.0 µM 97%
inactive: [1]; at 1.2 µM 3% | [1]; at 3.7 µM 9% | [1]; at 11.0 µM 32% | [2]; at 1.2 µM 5% | [2]; at 3.7 µM 11% | [2]; at 11.0 µM 34% | [3]; at 1.2 µM 10% | [3]; at 3.7 µM 20% | [3]; at 11.0 µM 15% | [3]; at 33.0 µM 24% | [4]; at 1.2 µM 19% | [4]; at 3.7 µM 16% | [4]; at 11.0 µM 20% | [5]; at 1.2 µM 7% | [5]; at 3.7 µM 10% | [5]; [17] 38% | [5]; at 11.0 µM 41% | [6]; at 1.2 µM 19% | [6]; at 3.7 µM -5% | [6]; [17] 14% | [6]; at 11.0 µM 14% | [7]; at 1.2 µM -1% | [7]; at 3.7 µM 1% | [7]; at 11.0 µM 13% | [8]; [17] 7% | [9]; at 1.2 µM 14% | [9]; at 3.7 µM 2% | [9]; at 11.0 µM 5% | [10]; [17] 18% | [11]; at 1.2 µM -3% | [11]; at 3.7 µM -10% | [11]; [17] -26% | [11]; at 11.0 µM 9% | [12]; at 1.2 µM -50% | [12]; at 3.7 µM -34% | [13]; at 1.2 µM 3% | [13]; at 3.7 µM 14% | [13]; at 11.0 µM 32% | [14]; at 1.2 µM 6% | [14]; at 3.7 µM 5% | [14]; at 11.0 µM 19% | [15]; [17] 47% | [16]; at 1.2 µM -8% | [16]; at 3.7 µM 2% | [16]; at 11.0 µM 22%

O=S(=O)(c1cccc(C(F)(F)F)c1)N1c2ccccc2-n2cccc2C1c1cccnc1 (stereo unspecified)
inactive: [1]; at 1.2 µM -23% | [1]; at 3.7 µM 7% | [2]; at 1.2 µM -22% | [2]; at 3.7 µM -8% | [2]; at 11.0 µM 55% | [3]; at 1.2 µM -73% | [3]; at 3.7 µM -45% | [3]; at 11.0 µM -54% | [3]; at 33.0 µM -57% | [3]; at 100.0 µM -46% | [4]; at 1.2 µM -43% | [4]; at 3.7 µM -16% | [5]; at 1.2 µM -15% | [5]; at 3.7 µM 5% | [5]; [17] 27% | [6]; at 1.2 µM -59% | [6]; at 3.7 µM -32%
active: [1]; at 11.0 µM 87% | [1]; at 33.0 µM 95% | [1]; at 100.0 µM 91% | [2]; at 33.0 µM 92% | [2]; at 100.0 µM 89% | [4]; at 11.0 µM 78% | [4]; at 33.0 µM 94% | [4]; at 100.0 µM 92% | [5]; at 11.0 µM 85% | [5]; at 33.0 µM 92% | [5]; [18] 96% | [5]; at 50.0 µM 90.5% | [5]; at 100.0 µM 87%
